Experimental data reported in ChEMBL document CHEMBL3988442, “University of Dundee, Small-Polar-MMV Screening Library” (2021).
Out of some 48,000 compounds screened, about 13,000 (27%) showed an effect of 50% or more. The list shows a part of the results.

These compounds were tested on Wolbachia pipientis (assay: Anti-Wolbachia Cell-Based Screen). Details: 5 µM.
Type: functional
Set-up: scale not given: in the data most compounds retested in dose-response had high values

SMILES | Percent Effect [%]
O=C(C1CC1)N1CC[C@H]2[C@@H]1CCC(=O)N2c1ccccc1 | 23.82
CC(C)Sc1ccc(C(C)NC(=O)Cn2cccnc2=O)cc1 (stereo unspecified) | -6.353
O=C(CCN1CCCN(c2nccs2)CC1)Nc1ccccc1 | 4.493
O=C(NCc1ccco1)[C@@]12CCO[C@@H]1CCN(C1CCC1)C2.O=C(O)C(F)(F)F | -7.517
O=C(Cc1cccc(F)c1)NCCNCc1ccc2c(c1)CCO2 | -2.552
COc1cccc(-n2c(SCC(=O)O)nnc2-c2cn[nH]c2)c1 | 1.781
CN(C)S(=O)(=O)N1CCC(c2cccc(Cc3ccccc3Cl)n2)CC1 | 111.4
Cc1ccc(CN2CC(C(=O)NCC3CC3)C3(CCOCC3)C2)s1.O=C(O)C(F)(F)F (stereo unspecified) | 9.43
CCN(CC1CCOCC1)C(=O)Cn1ccccc1=O | -19.1
CCc1cnc(C)nc1N1CCS(=O)(=O)CC1 | 16.32
CN1CCN(Cc2cnc3n2CCN(C(=O)N2CCCC2)C3)CC1 | -14.55
CN(C)c1ncnc2c1CCN(C(=O)c1cccnc1)CC2.O=C(O)C(F)(F)F | 9.198
O=C(c1cc(COc2ccc3c(c2)OCO3)[nH]n1)N1CCSCC1 | 4.191
Cc1ccc(Cc2cnc(C3CCNCC3)cn2)cc1.Cl | 94.42
CCNC(=O)[C@@H]1C[C@@H](NC(=O)Cc2ccccn2)CN1CCCSC | -3.005
O=C(C1CCC1)N1CCn2c(COc3ncccn3)nnc2C1 | -0.8888
Cc1noc(C)c1CN1CC2(CCN(C(=O)c3cccn3C)C2)CC1=O (stereo unspecified) | -4.057
Cc1nc(CN2CCC(N(C)Cc3nnc(C4CC4)n3C)C2)oc1C (stereo unspecified) | 102.1
CN(C)CCOCC1CN(C(=O)c2ccccn2)Cc2ccnn2C1 (stereo unspecified) | -6.376
CC(C)NC(=O)N1CC[C@@H](N(C)C)[C@@H]1Cc1ccncc1.O=C(O)C(F)(F)F.O=C(O)C(F)(F)F | -7.431
CC(C)CC(O)C1CCN(Cc2ccc(N(C)C)nc2)CC1 (stereo unspecified) | 7.143
Cc1cc(N2CCC3(CCC(=O)N(CCCO)C3)CC2)nc(N(C)C)n1 | 15.64
O=C(NCc1nncn1-c1ccccc1)C1CC(=O)N(CC2CC2)C1 (stereo unspecified) | -5.786
NC(=O)CN(C(=O)Cc1ccc(C(F)(F)F)cc1)C1CCCC1 | 1.7
CCc1ccc2nc(NCCCN(CCO)CCO)cc(C)c2c1 | 14.19
Fc1ccc(OCC2CCCO2)c(NCc2noc(C3CC3)n2)c1 (stereo unspecified) | 2.456

SMILES | Percent Effect [%]
O=C(NC1CC1)N1CCOCC2(CCN(Cc3cccs3)C2)C1.O=C(O)C(F)(F)F (stereo unspecified) | 89.31
O=C(NCCCO)Nc1cccc(I)c1 | 5.16
CS(=O)(=O)Nc1cnn(Cc2cccc(Cl)c2)c1 | 81.71
O=C(O)C(F)(F)F.O=S(=O)(c1cccs1)N1CCCn2nnc(CN3CCCCC3)c2C1 | -14.53
O=C(c1ccc[nH]1)N1CCc2nnc(Cn3cccc3)n2CC1 | 104.6
NC(=O)CN1CC2(CCC1=O)CCN(Cc1ccccc1F)CC2 | -12.52
Cc1cc(C)c2c(N3CCC(C(=O)N4CCCC4)CC3)ncnc2n1 | 96.05
O=C(CC1CCN(c2cccnn2)CC1)Nc1cccnc1 | 90.02
Cc1cnn(CC2CCCCN2C(=O)Cc2c(C)noc2Cl)c1 (stereo unspecified) | 116.9
CCOCc1ccccc1NC(=O)NC1CCN(C(=O)OCC)CC1 | 14.37
O=C(c1cccnc1)N1C[C@@H]2CC[C@H](C1)N(Cc1cc(F)ccc1F)C2 | -19.69
COCCn1c2c(ccc1=O)CCN(C(=O)Cc1ccsc1)CC2 | 97.29
CN(c1ccccc1C(=O)O)S(=O)(=O)c1cccc2cccnc12 | -35.11
CC(C)c1nc(CNC(C(=O)N2CCOCC2)C(C)C)no1 (stereo unspecified) | -8.871
Cc1noc([C@H]2C[C@H]3OCC[C@H]3N(Cc3cccs3)C2)n1.O=C(O)C(F)(F)F | -3.779
CN(CC1CCOC1)S(=O)(=O)c1cccc(C(=O)N2CCCCCC2)c1 (stereo unspecified) | 127.8
Cc1ccc(CNC(=O)CCN2CCN(c3ccccn3)CC2)n1C | 5.614
CC[C@H](C)[C@H](N)C(=O)Nc1nc(-c2cnc(N3CCOCC3)nc2)cs1 | 101.5
OCCCN1CCOC(c2ccc(F)cc2)C1 (stereo unspecified) | 108.3
Cc1noc(-c2ccc(N(C)Cc3ccncc3C)nc2)n1 | -8.712
COc1cccc(CN2CC(O)CN(C(=O)C(C)(C)C)CC2=O)c1OC (stereo unspecified) | 116.9
CCNC(=O)C1(Cc2cc(-c3ccccc3)no2)CCCN(C(C)=O)C1 (stereo unspecified) | 105.3
CCn1c(C)cc(C(=O)NCc2cccc(S(=O)(=O)NC)c2)c1C | -0.4884
CC(CC(F)(F)F)NCc1ccccc1-n1ccnc1 (stereo unspecified) | 3.95
N[C@H]1CN(C(=O)c2ccc3[nH]c(=O)c(=O)[nH]c3c2)C[C@@H]1c1ccccc1 | 97.68
